Laboratory results: PubChem BioAssay (EPA / NIEHS)
Activity calls are given as the source filed them. How the source made its calls: active means hit-call score of the fitted dose curve at least 0.9, where 1 is the maximum; inactive means score below 0.9.

What was measured:
[1] = BSK_3C_Vis: BioMAP Diversity Plus: 3C Assay for Morphology Visualization (AID 2283025); conditions: primary human endothelial cells (HUVEC);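 further: fitted both ways so gain or loss versus DMSO counts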;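 on AC50: light microscopy image of cell morphology used as background control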
In short: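 Human umbilical vein endothelial cell morphology was inspected by light microscopy 24 h after chemical dosing; scored bidirectionally relative to DMSO.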

[2] = read-out: Pselectin, SELP (gene 6403); assay: BSK_4H_Pselectin: BioMAP Diversity Plus: 4H Assay for Pselectin Biomarker Activity (AID 2283026); conditions: primary human endothelial cells (HUVEC); actives raise or lower the signal
In short: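 Primary human umbilical vein endothelial cells were treated 24 h, and cell-surface P-selectin was then quantified by ELISA. Bidirectional fit versus DMSO; cytotoxicity checked in parallel cultures by SRB total-protein staining.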

[3] = BSK_4H_SRB: Viability Assessment in the BioMAP Diversity Plus: 4H Assay (AID 2283027); conditions: primary human endothelial cells (HUVEC);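 on AC50: curves fitted both ways versus DMSO so AC50 may be loss or gain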
In short: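 Human umbilical vein endothelial cells, 24 h after chemical dosing; total protein measured by 0.1% sulforhodamine B staining after 10% TCA fixation, read at 560 nm. Bidirectional fitting against DMSO.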

[4] = BSK_BE3C_SRB: Viability Assessment in the BioMAP Diversity Plus: BE3C Assay (AID 2283028); conditions: primary human bronchial epithelial cells;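 on AC50: fitted both ways so AC50 may mark signal gain or loss versus DMSO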
In short: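 Overt cytotoxicity was assessed as total protein in confluent human primary bronchial epithelial cultures 24 h after chemical addition, using 0.1% sulforhodamine B staining read at 560 nm.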

[5] = read-out: Thrombomodulin, THBD (gene 7056); assay: BSK_3C_Thrombomodulin: BioMAP Diversity Plus: 3C Assay for Thrombomodulin Biomarker Activity (AID 2283029); conditions: primary human endothelial cells (HUVEC); actives raise or lower the signal
In short: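 Human umbilical vein endothelial cells were exposed to chemicals for 24 h; cell-surface thrombomodulin quantified by ELISA, with bidirectional fitting against DMSO baseline.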

[6] = read-out: Urokinase-type plasminogen activator receptor (uPAR), PLAUR (gene 5329); assay: BSK_4H_uPAR: BioMAP Diversity Plus: 4H Assay for Urokinase-type plasminogen activator receptor (uPAR) Biomarker Activity (AID 2283030); conditions: primary human endothelial cells (HUVEC); actives raise or lower the signal
In short: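 Chemicals are dosed onto human vascular endothelial primary cells (umbilical vein). After 24 h, uPAR is read by ELISA. Gain or loss of signal is fitted relative to DMSO.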

[7] = read-out: Vascular endothelial growth factor receptor 2 (Homo sapiens) (UniProt P35968); assay: BSK_4H_VEGFRII: BioMAP Diversity Plus: 4H Assay for Vascular endothelial growth factor receptor 2 (VEGFR2) Biomarker Activity (AID 2283031); conditions: primary human endothelial cells (HUVEC); actives raise or lower the signal;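 on AC50: cell-surface VEGFR2 protein level quantified by ELISA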
In short: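 VEGFRII levels on human vascular endothelial primary cells were determined by ELISA at 24 hours post-dosing, with gain- or loss-of-signal fitted against DMSO controls.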

[8] = read-out: Human Leukocyte Antigen - DR isotype (HLADR), HLA-DRA (gene 3122); assay: BSK_BE3C_HLADR: BioMAP Diversity Plus: BE3C Assay for Human Leukocyte Antigen - DR isotype (HLADR) Biomarker Activity (AID 2283032); conditions: primary human bronchial epithelial cells; actives raise or lower the signal
In short: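 Human primary bronchial epithelial cells (BE3C system) exposed to compound for 24 hours; cell-surface HLA-DR measured by ELISA, fitted bidirectionally relative to DMSO. Total protein by SRB in parallel cultures tracked cytotoxicity.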

[9] = read-out: Vascular cell adhesion molecule 1 (VCAM1), VCAM1 (gene 7412); assay: BSK_4H_VCAM1: BioMAP Diversity Plus: 4H Assay for Vascular cell adhesion molecule 1 (VCAM1) Biomarker Activity (AID 2283033); conditions: primary human endothelial cells (HUVEC); actives raise or lower the signal
In short: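 Primary human umbilical vein endothelial cells, 4H stimulation system, treated for 24 h; cell-surface VCAM-1 quantified by ELISA. Bidirectional fitting against DMSO; cytotoxicity tracked by SRB total-protein staining in parallel cultures.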

[10] = read-out: Interferon-gamma inducible Protein 10 (IP10), CXCL10 (gene 3627); assay: BSK_BE3C_IP10: BioMAP Diversity Plus: BE3C Assay for Interferon-gamma inducible Protein 10 (IP10) Biomarker Activity (AID 2283034); conditions: primary human bronchial epithelial cells; actives raise or lower the signal
In short: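 Primary human bronchial epithelial cells, with IP-10 measured by ELISA 24 hours after chemical dosing. Bidirectional fit against DMSO; cytotoxicity checked by SRB total protein staining in parallel cultures.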

[11] = read-out: Monokine induced gamma interferon (MIG), CXCL9 (gene 4283); assay: BSK_BE3C_MIG: BioMAP Diversity Plus: BE3C Assay for Monokine induced gamma interferon (MIG) Biomarker Activity (AID 2283035); conditions: primary human bronchial epithelial cells; actives raise or lower the signal;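 on outcome: MIG protein measured by ELISA in BE3C cultures after 24 h of dosing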
In short: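 Primary human bronchial epithelial cells treated for 24 h; MIG levels measured by ELISA, fitted bidirectionally versus DMSO. Parallel SRB total-protein staining assessed cytotoxicity.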

[12] = read-out: Transforming growth factor beta 1 (TGFb1), TGFB1 (gene 7040); assay: BSK_BE3C_TGFb1: BioMAP Diversity Plus: BE3C Assay for Transforming growth factor beta 1 (TGFb1) Biomarker Activity (AID 2283036); conditions: primary human bronchial epithelial cells; actives raise or lower the signal
In short: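 Primary human bronchial epithelial cells dosed with chemical; TGF-b1 measured by ELISA 24 h after dosing. Bidirectional curve fitting against DMSO negative control; SRB total-protein staining in parallel cultures gauged cytotoxicity.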

[13] = read-out: Plasminogen activator inhibitor-1 (PAI1), SERPINE1 (gene 5054); assay: BSK_BE3C_PAI1: BioMAP Diversity Plus: BE3C Assay for Plasminogen activator inhibitor-1 (PAI1) Biomarker Activity (AID 2283037); conditions: primary human bronchial epithelial cells; actives raise or lower the signal
In short: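 Primary human bronchial epithelial cells (BE3C system) exposed 24 h; PAI-1 quantified by ELISA. Parallel sulforhodamine B staining of total protein flags cytotoxicity. Bidirectional fit versus DMSO.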

[14] = read-out: urokinase plasminogen activator (uPA), PLAU (gene 5328); assay: BSK_BE3C_uPA: BioMAP Diversity Plus: BE3C Assay for urokinase plasminogen activator (uPA) Biomarker Activity (AID 2283038); conditions: primary human bronchial epithelial cells; actives raise or lower the signal;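 on outcome: uPA protein level quantified by ELISA in cell cultures; uPA read one day after compound addition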
In short: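 Measured by ELISA: uPA from human primary bronchial epithelial cells 24 h after chemical treatment. Values derive from bidirectional curve fitting with DMSO serving as negative control. Total protein by SRB staining in parallel wells flagged overt cytotoxicity.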

[15] = read-out: Urokinase-type plasminogen activator receptor (uPAR), PLAUR (gene 5329); assay: BSK_BE3C_uPAR: BioMAP Diversity Plus: BE3C Assay for Urokinase-type plasminogen activator receptor (uPAR) Biomarker Activity (AID 2283039); conditions: primary human bronchial epithelial cells; actives raise or lower the signal;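 on outcome: cells exposed to compound for one day before measurement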
In short: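 Primary human bronchial epithelial cells dosed for 24 h; uPAR quantified by ELISA with bidirectional fitting against DMSO. Overt cytotoxicity assessed in parallel cultures by SRB total-protein staining (0.1% SRB, 560 nm).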

[16] = read-out: Interleukin-6 (IL6), IL6 (gene 3569); assay: BSK_CASM3C_IL6: BioMAP Diversity Plus: CASM3C Assay for Interleukin-6 (IL6) Biomarker Activity for (AID 2283040); conditions: primary human coronary artery smooth muscle cells; actives raise or lower the signal
[17] = read-out: Tissue plasminogen activator (tPA), PLAT (gene 5327); assay: BSK_BE3C_tPA: BioMAP Diversity Plus: BE3C Assay for Tissue plasminogen activator (tPA) Biomarker Activity (AID 2283041); conditions: primary human bronchial epithelial cells; actives raise or lower the signal;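 on outcome: tPA level quantified by ELISA one day after compound addition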
In short: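 Primary human bronchial epithelial cells in the BE3C system, exposed to compound for 24 h. tPA was quantified by ELISA; DMSO served as baseline, with gain or loss of signal fitted. Cytotoxicity checked in parallel cultures by SRB total-protein staining.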

[18] = read-out: Interleukin-8 (IL8), CXCL8 (gene 3576); assay: BSK_CASM3C_IL8: BioMAP Diversity Plus: CASM3C Assay for Interleukin-8 (IL8) Biomarker Activity (AID 2283042); conditions: primary human coronary artery smooth muscle cells; actives raise or lower the signal;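 further: IL-8 protein level quantified by ELISA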
[19] = read-out: Human Leukocyte Antigen - DR isotype (HLADR), HLA-DRA (gene 3122); assay: BSK_CASM3C_HLADR: BioMAP Diversity Plus: CASM3C Assay for Human Leukocyte Antigen - DR isotype (HLADR) Biomarker Activity (AID 2283043); conditions: primary human coronary artery smooth muscle cells; actives raise or lower the signal;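 further: cell-surface HLA-DR protein level quantified by ELISA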
[20] = read-out: Macrophage colony-stimulating factor (MCSF), CSF1 (gene 1435); assay: BSK_CASM3C_MCSF: BioMAP Diversity Plus: CASM3C Assay for Macrophage colony-stimulating factor (MCSF) Biomarker Activity (AID 2283044); conditions: primary human coronary artery smooth muscle cells; actives raise or lower the signal;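 further: M-CSF protein amount quantified by ELISA after 24 h exposure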

In the case of OC(Cc1ccccc1Cl)(Cn1cncn1)C1(Cl)CC1 (centres undefined), the outcome [1] is reported as “inactive”, the outcome [2] is reported as “inactive” and the outcome [3] is reported as “inactive”. The outcome [4] was “inactive”, the outcome [5] was “inactive” and the outcome [6] was “inactive”. The outcome [7] was “inactive”, the outcome [8] was “inactive” and the outcome [9] was “inactive”. For the same compound, the outcome [10] was “inactive”, the outcome [11] was “inactive” and the outcome [12] was “inactive”. For the same compound, the outcome [13] was “inactive”, the outcome [14] was “inactive” and the outcome [15] was “inactive”. For the same compound, the outcome [16] was “inactive”, the outcome [17] was “inactive” and the outcome [18] was “inactive”. The outcome [19] was “inactive” and the outcome [20] was “inactive”.
With O=[N+]([O-])c1ccc(Nc2ccccc2)cc1 the outcome [1] was “inactive”, the outcome [3] was “inactive” and the outcome [4] was “inactive”. The outcome [5] was “inactive”, the outcome [6] was “inactive” and the outcome [7] was “inactive”. The outcome [8] was “inactive”, the outcome [9] was “inactive” and the outcome [10] was “inactive”. The outcome [11] was “inactive”, the outcome [12] was “inactive” and the outcome [13] was “inactive”. For the same compound, the outcome [14] was “inactive”, the outcome [15] was “inactive” and the outcome [16] was “inactive”. The outcome [17] was “inactive”, the outcome [18] was “inactive” and the outcome [19] was “inactive”. The outcome [20] was “inactive”.
With Cc1cc(C(C)(C)c2ccc(O)c(C)c2)ccc1O the AC50 [1] was 18.7 µM (active), the AC50 [2] was 17.7 µM (active) and the AC50 [3] was 14.3 µM (active). The outcome [4] was “inactive”, the outcome [5] was “inactive” and the AC50 [6] was 15.3 µM (active). The outcome [7] was “inactive”, the AC50 [8] was 10 µM (active) and the AC50 [9] was 16.8 µM (active). For the same compound, the AC50 [10] was 10 µM (active), the outcome [11] was “inactive” and the AC50 [12] was 10 µM (active). The AC50 [13] was 10 µM (active), the outcome [14] was “inactive” and the AC50 [15] was 3.66 µM (active). For the same compound, the AC50 [16] was 10 µM (active), the AC50 [17] was 15.2 µM (active) and the outcome [18] was “inactive”. The AC50 [19] was 17.4 µM (active) and the AC50 [20] was 15.2 µM (active).
For N#CCCC(Br)(C#N)CBr (centres undefined), the AC50 [1] was 5.04 µM (active), the AC50 [2] was 6.62 µM (active) and the AC50 [3] was 6.36 µM (active). The AC50 [4] was 20 µM (active), the outcome [5] was “inactive” and the AC50 [6] was 8.75 µM (active). For the same compound, the AC50 [7] was 5.39 µM (active), the AC50 [8] was 27.9 µM (active) and the AC50 [9] was 7.87 µM (active). For the same compound, the AC50 [10] was 28.1 µM (active), the AC50 [11] was 36.8 µM (active) and the AC50 [12] was 20 µM (active). The AC50 [13] was 20 µM (active), the AC50 [14] was 20 µM (active) and the AC50 [15] was 20 µM (active). The AC50 [16] was 20 µM (active), the AC50 [17] was 9.86 µM (active) and the AC50 [18] was 20 µM (active). The AC50 [19] was 8.75 µM (active) and the AC50 [20] was 20 µM (active).
For [Cl][Sn]([c]1ccccc1)([c]1ccccc1)[c]1ccccc1, the AC50 [1] was 0.176 µM (active), the AC50 [2] was 0.0641 µM (active) and the AC50 [3] was 0.192 µM (active). The AC50 [4] was 0.146 µM (active), the AC50 [5] was 5 µM (active) and the AC50 [6] was 0.205 µM (active). For the same compound, the outcome [7] was “inactive”, the AC50 [8] was 0.0934 µM (active) and the AC50 [9] was 0.0783 µM (active). For the same compound, the AC50 [10] was 0.0935 µM (active), the AC50 [11] was 0.209 µM (active) and the outcome [12] was “inactive”. For the same compound, the AC50 [13] was 0.992 µM (active), the AC50 [14] was 0.27 µM (active) and the AC50 [15] was 0.27 µM (active). The AC50 [16] was 0.726 µM (active), the AC50 [17] was 0.0792 µM (active) and the AC50 [18] was 0.499 µM (active). For the same compound, the AC50 [19] was 0.261 µM (active) and the AC50 [20] was 0.718 µM (active).
